ChEMBL document CHEMBL1157539, “Thousands of chemical starting points for antimalarial lead identification” (Nature, 2010)
Over roughly 13,000 compounds, “IFI” has its median near 4; the highest 2% begin near 17. The sample as a whole holds a higher share of the highest values than the screen did.

Assay: GSK_TCMDC: Inhibition Frequency Index (IFI). The number of non-kinase HTS assays where a compound showed > 50 % inhibition, expressed as a percentage of the number of such assays in which the compound was tested
Assay type: functional

With `Cc1ccc(F)c(OCC2CCN(c3ncc(C(=O)NC4CC4)cc3Cl)CC2)c1` as the compound, how does the IFI read?
The IFI was 17.3%.

For `Cc1ccc(OCC2CCN(c3ncc(C(=O)NC4CC4)cc3Cl)CC2)cc1`, which IFI is on record?
Its IFI is 0%.

Which IFI does the source give for `Cc1cc(OCC2CCN(c3ncc(C(=O)NC4CC4)cc3Cl)CC2)ccc1F` here?
Its IFI is 9.8%.

With `CN1CCC(NCc2cccc(-c3cccc(S(=O)(=O)NCc4ccccc4)c3)c2)CC1` as the compound, how does the IFI read?
The IFI was 11.2%.

With `CCN(CC)CCOc1ccc(C(O)(C#CC(O)(c2ccccc2)c2ccc(OCCN(CC)CC)cc2)c2ccccc2)cc1` (stereo unspecified) as the compound, how does the IFI read?
Its IFI is 6.52%.

For `CCN(CC)CCNC(=O)c1ccc(NC(=O)c2oc3c(Cl)cccc3c2C)cc1`, which IFI is on record?
Its IFI is 4.76%.

Which IFI does the source give for `CCN(CC)CCOc1ccc(NC(=O)c2oc3ccccc3c2C=Cc2ccccc2)cc1` here?
The IFI was 18.5%.

Which IFI does the source give for `COC(=O)c1cccc(CNCc2ccc(-c3ccc(-c4nc5cccc(C)c5[nH]4)s3)cc2)c1` here?
Its IFI is 7.55%.

Which IFI does the source give for `CN1CCN(CCCN(Cc2cccc(-c3cccc(CNCc4ccc5c(c4)OCO5)c3)c2)C(=O)CCC2CCCC2)CC1` here?
Its IFI is 10.9%.

With `CC(C)C[C@H](NC(=O)c1cc2ccccc2s1)C(=O)N[C@H]1CCN(Cc2ccc(I)c(OC3CCN(C)C3)c2)C1` (stereo partly specified) as the compound, how does the IFI read?
The IFI was 16.7%.

Which IFI does the source give for `O=C(Nc1ccc2ccccc2c1)c1ccc(CN2CCC(Cc3ccccc3)CC2)cc1` here?
The IFI was 6.21%.

With `CCCCOc1cc2c(cc1OCC)C(C=Cc1ccc(Cl)cc1Cl)=NCC2` as the compound, how does the IFI read?
The IFI was 6.67%.

Which IFI does the source give for `CCCOc1cc2c(cc1OCCC)C(C=Cc1ccc(Cl)cc1Cl)=NC(C)C2` (stereo unspecified) here?
The IFI was 19%.

With `C/C=C/C=C/C1=NCCc2cc(OCCC)ccc21` as the compound, how does the IFI read?
The IFI was 8.76%.

For `COc1ccc(CNCCc2cccs2)cc1-c1cccc(S(=O)(=O)NCCN2CCCC2)c1`, which IFI is on record?
The IFI was 9.8%.

With `C=CCN(C(=O)c1ccc(Cl)c([N+](=O)[O-])c1)c1nc(-c2ccccc2)cs1` as the compound, how does the IFI read?
Its IFI is 3.39%.

With `Nc1ncc(-c2ccc(NC(=O)Nc3cc(C(F)(F)F)ccc3F)cc2)c(N)n1` as the compound, how does the IFI read?
Its IFI is 0%.

With `Nc1nccc2ccc(-c3ccc(NC(=O)Nc4cc(C(F)(F)F)ccc4F)cc3)cc12` as the compound, how does the IFI read?
Its IFI is 20.2%.

With `Nc1ccc(-c2ccc(NC(=O)Nc3cc(C(F)(F)F)ccc3F)cc2)cn1` as the compound, how does the IFI read?
The IFI was 1.32%.

For `Cc1[nH]c(C)c(-c2ccc(Oc3ccccc3)cc2)c(=O)c1Br`, which IFI is on record?
The IFI was 6.11%.

Which IFI does the source give for `Cc1nc(-c2cccc(Nc3nccc(NCC(O)c4ccccc4)n3)c2)cs1` (stereo unspecified) here?
The IFI was 24.1%.

For `Cc1nc(-c2cccc(Nc3nccc(NCC(O)c4cccc(C(F)(F)F)c4)n3)c2)cs1` (stereo unspecified), which IFI is on record?
Its IFI is 11%.

Which IFI does the source give for `Cc1cccc(C(O)CNc2ccnc(Nc3cccc(-c4csc(C)n4)c3)n2)c1` (stereo unspecified) here?
Its IFI is 13.6%.

For `Cc1ccc(C(O)CNc2ccnc(Nc3cccc(-c4csc(C)n4)c3)n2)cc1` (stereo unspecified), which IFI is on record?
The IFI was 8.74%.

With `Cc1nc(-c2cccc(Nc3nccc(NCC(O)c4ccccc4C(F)(F)F)n3)c2)cs1` (stereo unspecified) as the compound, how does the IFI read?
The IFI was 22.8%.

With `Cc1nc(-c2cccc(Nc3nccc(NCC(O)c4ccccc4C)n3)c2)cs1` (stereo unspecified) as the compound, how does the IFI read?
The IFI was 13.6%.
